From PubChem BioAssay (NCATS)
Results filed as inconclusive are left out. Active and inactive are the calls of the source. The call rests on the fitted dose curve; in most records, active means well fitted inhibition curve with a large enough effect; inconclusive means small, poorly fitted or top-dose-only effect; inactive means flat fitted curve, though single readings scatter.

How the values were obtained:
CP262 = assay: qHTS profiling for inhibitors of Plasmodium falciparum proliferation (AID 504749);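 further: 0% = DMSO vehicle and full inhibition = artemisinin control; nearly all actives have a fitted effect of over 60% in size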; conditions: P. falciparum in erythrocytes, SYBR Green DNA, 72 h; series mostly up to 28.7 µM
Procedure, shortened: (§1)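 Quantitative HTS: compounds pinned into medium, infected erythrocytes added (0.3% parasitemia, 2.5% hematocrit), 72 h culture at 37 C under 5% CO2. Saponin/Triton lysis with SYBR Green I, overnight RT, then fluorescence read.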

CP265 = assay: as above; conditions: P. falciparum in erythrocytes, SYBR Green DNA, 72 h; series mostly up to 28.7 µM
Procedure, shortened: as §1

CP266 = assay: as above; conditions: P. falciparum in erythrocytes, SYBR Green DNA, 72 h; series mostly up to 28.7 µM
Procedure, shortened: as §1

CP268 = assay: as above; conditions: P. falciparum in erythrocytes, SYBR Green DNA, 72 h; series mostly up to 28.7 µM
Procedure, shortened: as §1

CP269 = assay: as above; conditions: P. falciparum in erythrocytes, SYBR Green DNA, 72 h; series mostly up to 28.7 µM
Procedure, shortened: as §1

CP286 = assay: as above; conditions: P. falciparum in erythrocytes, SYBR Green DNA, 72 h; series mostly up to 28.7 µM
Procedure, shortened: as §1

CP291 = assay: as above; conditions: P. falciparum in erythrocytes, SYBR Green DNA, 72 h; series mostly up to 28.7 µM
Procedure, shortened: as §1

CP297 = assay: as above; conditions: P. falciparum in erythrocytes, SYBR Green DNA, 72 h; series mostly up to 28.7 µM
Procedure, shortened: as §1

CP305 = assay: as above; conditions: P. falciparum in erythrocytes, SYBR Green DNA, 72 h; series mostly up to 28.7 µM
Procedure, shortened: as §1

CP315 = assay: as above; conditions: P. falciparum in erythrocytes, SYBR Green DNA, 72 h; series mostly up to 28.7 µM
Procedure, shortened: as §1

CP325 = assay: as above; conditions: P. falciparum in erythrocytes, SYBR Green DNA, 72 h; series mostly up to 28.7 µM
Procedure, shortened: as §1

CP329 = assay: as above; conditions: P. falciparum in erythrocytes, SYBR Green DNA, 72 h; series mostly up to 28.7 µM
Procedure, shortened: as §1

CP335 = assay: as above; conditions: P. falciparum in erythrocytes, SYBR Green DNA, 72 h; series mostly up to 28.7 µM
Procedure, shortened: as §1

DFO2036 = assay: as above; conditions: P. falciparum in erythrocytes, SYBR Green DNA, 72 h; series mostly up to 28.7 µM
Procedure, shortened: as §1

DIV14 = assay: as above; conditions: P. falciparum in erythrocytes, SYBR Green DNA, 72 h; series mostly up to 28.7 µM
Procedure, shortened: as §1

DIV17 = assay: as above; conditions: P. falciparum in erythrocytes, SYBR Green DNA, 72 h; series mostly up to 28.7 µM
Procedure, shortened: as §1

DIV30 = assay: as above; conditions: P. falciparum in erythrocytes, SYBR Green DNA, 72 h; series mostly up to 28.7 µM
Procedure, shortened: as §1

Dd2 = assay: as above; conditions: P. falciparum in erythrocytes, SYBR Green DNA, 72 h; series mostly up to 28.7 µM
Procedure, shortened: as §1

ECU = assay: as above; conditions: P. falciparum in erythrocytes, SYBR Green DNA, 72 h; series mostly up to 28.7 µM
Procedure, shortened: as §1

FAB9 = assay: as above; conditions: P. falciparum in erythrocytes, SYBR Green DNA, 72 h; series mostly up to 28.7 µM
Procedure, shortened: as §1

GB4 = assay: as above; conditions: P. falciparum in erythrocytes, SYBR Green DNA, 72 h; series mostly up to 28.7 µM
Procedure, shortened: as §1

HB3 = assay: as above; conditions: P. falciparum in erythrocytes, SYBR Green DNA, 72 h; series mostly up to 28.7 µM
Procedure, shortened: as §1

ICS = assay: as above; conditions: P. falciparum in erythrocytes, SYBR Green DNA, 72 h; series mostly up to 28.7 µM
Procedure, shortened: as §1

JCK = assay: as above; conditions: P. falciparum in erythrocytes, SYBR Green DNA, 72 h; series mostly up to 28.7 µM
Procedure, shortened: as §1

N140 = assay: as above; conditions: P. falciparum in erythrocytes, SYBR Green DNA, 72 h; series mostly up to 28.7 µM
Procedure, shortened: as §1

P93_24 = assay: as above; conditions: P. falciparum in erythrocytes, SYBR Green DNA, 72 h; series mostly up to 28.7 µM
Procedure, shortened: as §1

P94_40 = assay: as above; conditions: P. falciparum in erythrocytes, SYBR Green DNA, 72 h; series mostly up to 28.7 µM
Procedure, shortened: as §1

PAD = assay: as above; conditions: P. falciparum in erythrocytes, SYBR Green DNA, 72 h; series mostly up to 28.7 µM
Procedure, shortened: as §1

PC15 = assay: as above; conditions: P. falciparum in erythrocytes, SYBR Green DNA, 72 h; series mostly up to 28.7 µM
Procedure, shortened: as §1

PC26 = assay: as above; conditions: P. falciparum in erythrocytes, SYBR Green DNA, 72 h; series mostly up to 28.7 µM
Procedure, shortened: as §1

PC49 = assay: as above; conditions: P. falciparum in erythrocytes, SYBR Green DNA, 72 h; series mostly up to 28.7 µM
Procedure, shortened: as §1

SC27B = assay: as above; conditions: P. falciparum in erythrocytes, SYBR Green DNA, 72 h; series mostly up to 28.7 µM
Procedure, shortened: as §1

TAB109 = assay: as above; conditions: P. falciparum in erythrocytes, SYBR Green DNA, 72 h; series mostly up to 28.7 µM
Procedure, shortened: as §1

TAB113 = assay: as above; conditions: P. falciparum in erythrocytes, SYBR Green DNA, 72 h; series mostly up to 28.7 µM
Procedure, shortened: as §1

TAB165 = assay: as above; conditions: P. falciparum in erythrocytes, SYBR Green DNA, 72 h; series mostly up to 28.7 µM
Procedure, shortened: as §1

W2 = assay: as above; conditions: P. falciparum in erythrocytes, SYBR Green DNA, 72 h; series mostly up to 28.7 µM
Procedure, shortened: as §1

KB-3-1 = assay: Cytotoxic Profiling of Annotated Libraries Using Quantitative High-Throughput Screening (AID 1296008); conditions: Five cell lines viability, CellTiter-Glo ATP luminescence, 48-72 h; max response: active compounds read low; further: on the % scale 0 is the no-effect control and ±100 the full control effect; nearly all actives have a fitted effect of over 60% in size
Procedure, shortened: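 Compounds were pin-transferred onto cells and incubated 48 or 72 hr at 37 degree Celsius, 95% humidity. CellTiter-Glo was added, plates sat 10 min at room temperature, then ATP-coupled luminescence was imaged as the viability read-out.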

[1] = Drug repurposing screens with cells derived from glioblastoma tumor samples (AID 1345199); conditions: GBM patient neurospheres viability, ATP luminescence, 48 h; Potency: tumour line A; series mostly up to 45.9 µM; further: on the % scale 0 is the no-effect control and ±100 the full control effect; nearly all actives have a fitted effect of over 40% in size
Procedure, shortened: (§2)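 Primary testing used CD133+ neurospheres from four GBM patients, seven concentrations, 48 h exposure and ATP-based viability; confirmation added three slower-growing patient lines.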

astro = assay: as above; conditions: viability, ATP luminescence, 48 h; series mostly up to 45.9 µM
Procedure, shortened: as §2

C[N+](C)(C)CC(=O)[O-]
inactive: Potency (CP262) | Potency (CP265) | Potency (CP266) | Potency (CP268) | Potency (CP269) | Potency (CP286) | Potency (CP291) | Potency (CP297) | Potency (CP305) | Potency (CP315) | Potency (CP325) | Potency (CP329) | Potency (CP335) | Potency (DFO2036) | Potency (DIV14) | Potency (DIV17) | Potency (DIV30) | Potency (Dd2) | Potency (ECU) | Potency (FAB9) | Potency (GB4) | Potency (HB3) | Potency (ICS) | Potency (JCK) | Potency (N140) | Potency (P93_24) | Potency (P94_40) | Potency (PAD) | Potency (PC15) | Potency (PC26) | Potency (PC49) | Potency (SC27B) | Potency (TAB109) | Potency (TAB113) | Potency (TAB165) | Potency (W2) | max response (KB-3-1) 9.58% | Potency [1] | Potency (astro)
